From paper PMC5540273 (PLoS ONE, 2017) come the findings set out here.

One assay deals with T1, DCAMKL3.
T1 construct: gene DCLK3

Another assay has as its system T2, DRAK2.
T2 construct: gene STK17B
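Also: kd values determined as follow-up on hits from a single-replicate KINOMEscan panel screen.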

What is called Kd is the constant that tells how readily two partners part at equilibrium. In the assay with DCAMKL3, `CC[C@@H]1CO[C@H](C(=O)Nc2ccccc2)CN1c1cc(-c2ccc3c(N)n[nH]c3c2)nc(NC)n1` [GSK2376236] gave a Kd of 570 nM.

On to `CNc1nc(-c2ccc3c(N)n[nH]c3c2)cc(N2C[C@@H](C(=O)Nc3ccccc3)CC[C@H]2C)n1` [GSK2298859], for which binding in the assay with DRAK2 was put at a Kd of 83 nM.

In the assay with DYRK1A, `COc1ccc(Nc2nccc(N3CCC(NC(=O)C(C)c4ccc(Cl)cc4)CC3)n2)cc1` (stereo not shown) [GSK1379812] gave a dissociation constant Kd of more than 10000 nM.

`CNc1cc(-c2ccc3c(N)n[nH]c3c2)nc(N)n1` [GSK2224810] showed a dissociation constant Kd in the assay with DYRK2 of 33 nM.

In the case of `Cn1cncc1-c1cc2c(Nc3ccc(OCc4ccccc4)cc3)ncnc2cn1` [GW281179], the Kd with EGFR was 10 nM.

`Cc1ccc(NC(=O)c2ccc(Cl)cc2)cc1-c1ccc(C(=O)Nc2ccncc2)cc1` [GSK1398467] registered a Kd in the assay on EPHA3 of more than 10000 nM.

As to `Cc1ccc(-c2nc(Nc3ccncc3)c3ccccc3n2)s1` [GSK189015], in the assay on EPHA5, the Kd is more than 10000 nM.
